A selection: hits, their analogues and other compounds. The true share with any hit is near 0.91%.
RECQ1 inh-1 = blocks DNA unwinding by human RECQ1 | RECQ1 DNA unwinding, red fluorescence kinetic read | Potency, µM (series often up to 57.3 µM), for inactives: at the highest dose activity, negative = inhibition, hits mostly inhibitors | 240,000 compounds, 0.54% hits | AID 2549;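 note: plate controls were vehicle for no effect and no enzyme for full effect; nearly all actives have a fitted effect of over 30% in size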
Target sequence (P46063 whole entry, looked up): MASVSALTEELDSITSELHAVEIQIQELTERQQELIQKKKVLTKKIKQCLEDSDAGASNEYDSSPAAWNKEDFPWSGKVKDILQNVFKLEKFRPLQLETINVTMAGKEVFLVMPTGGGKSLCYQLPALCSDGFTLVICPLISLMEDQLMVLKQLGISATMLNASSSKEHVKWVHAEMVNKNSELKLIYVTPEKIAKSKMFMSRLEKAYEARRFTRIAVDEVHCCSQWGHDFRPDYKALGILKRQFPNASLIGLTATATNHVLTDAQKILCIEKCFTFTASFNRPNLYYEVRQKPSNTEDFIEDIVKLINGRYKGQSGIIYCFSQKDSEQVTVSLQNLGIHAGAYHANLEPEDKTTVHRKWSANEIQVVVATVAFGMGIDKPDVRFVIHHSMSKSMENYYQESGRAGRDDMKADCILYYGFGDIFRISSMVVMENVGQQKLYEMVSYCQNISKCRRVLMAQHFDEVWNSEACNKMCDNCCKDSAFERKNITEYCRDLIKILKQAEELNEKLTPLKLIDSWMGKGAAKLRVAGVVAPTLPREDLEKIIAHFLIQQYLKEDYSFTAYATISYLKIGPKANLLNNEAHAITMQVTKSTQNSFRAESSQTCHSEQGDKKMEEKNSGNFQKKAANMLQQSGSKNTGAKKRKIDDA
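RECQ1T1 50 nM; forked duplex (20 bp + 30-nt ss tails) 200 nM, ATP 2 mM final; pH 8.0, 2 mM MgCl2, 2.5 ug/ml poly(dI-dC); 15 min compound preincubation; discontinuous kinetic read over 2 h at RT.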
WRN helicase inh-1 = WRN helicase (human) inhibition; 360,000 compounds, 0.46% hits; Q14191; Potency, µM (series often up to 114 µM), without a hit: at the top dose activity change, negative = inhibition, most hits filed as inhibitors; WRN helicase unwinding, fluorescent forked duplex, kinetic; note: % is set by controls: 0 for no effect and ±100 for the full control effect; nearly all actives have a fitted effect of over 55% in size
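WRN at 20 nM final preincubated with compound 15 min at room temperature; reaction started with 100 nM fluorophore/quencher forked duplex oligonucleotide and 2 mM ATP final. Unwinding followed kinetically by red fluorescence (ex 525, em 598 nm).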
APE1 inh = inhibitors of human APE1 endonuclease; recombinant APE1, TAMRA/BHQ-2 abasic DNA cleavage fluorescence; Potency, µM (doses to about 65.8 µM), for inactives: at the top dose activity change, negative = inhibition, hits mostly inhibitors; 350,000 compounds, 0.35% hits;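 note: plate controls were vehicle for no effect and reference inhibitor for full effect; nearly all actives have a fitted effect of over 55% in size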
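Measures dequenching upon AP-site incision of a 5'-TAMRA/3'-BHQ-2 THF-containing duplex, 50 nM; human APE1 0.75 nM after 15 min room-temperature exposure to compound; kinetic three-point read at one-minute spacing.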
BLM helicase inh-1 = Bloom syndrome helicase (human) inhibition; recombinant BLM DNA unwinding, fluorescence dequenching; 350,000 compounds, 0.2% hits; P54132; Potency, µM (highest dose often 56.1 µM), for inactives: at the highest dose activity change, negative = inhibition, most hits filed as inhibitors;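 note: plate controls were vehicle for no effect and no enzyme for full effect; nearly all actives have a fitted effect of over 35% in size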
TRb-SRC2 inh = disrupts binding of human TR beta to SRC2 | P10828 | TRbeta-SRC2 peptide binding, fluorescence polarization; receptor liganded with 1 µM T3 | Potency, µM (series often up to 106 µM), for the others: at the highest dose activity change, negative = inhibition, most hits filed as inhibitors | 280,000 compounds, 0.065% hits | AID 1469;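 note: plate controls were bound peptide for no effect and peptide without receptor for full effect; nearly all actives have a fitted effect of over 50% in size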
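Fluorescence polarization of 20 nM Texas Red SRC2 peptide with 0.6 uM human TRb ligand-binding domain, in Tris buffer with 1uM T3 and 5% DMSO. Incubated 5 hr ambient; normalized to unbound and bound controls.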
TexasRed fluor = Texas Red fluorescence interference in TRb-SRC2 counter-screen | TRb/SRC2 Texas Red total fluorescence interference | Potency, µM (series often up to 106 µM), inactives show at the top dose fluorescence change, negative = quenching | 280,000 compounds, 0.29% hits | AID 1479; active = well fitted curve in either direction with a large enough effect; inconclusive = small, poorly fitted or top-dose-only effect; note: % is set by controls: 0 for no effect and ±100 for the full control effect
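Flags fluorescent or light-absorbing compounds by total fluorescence, S + 2P, at 555 nm excitation and 632 nm emission. Mixture: 20 nM Texas Red SRC2 peptide, 0.6 uM human TRb LBD, 1 uM T3, 5% DMSO; compound exposure 5 h at ambient temperature.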
RECQ1 inh conf = confirmation of human RECQ1 helicase inhibitors; 610 compounds, 28% hits; RECQ1 helicase DNA unwinding, fluorescence; Potency, µM (titrated, usually from 229 µM), for the others: top-dose activity change, negative = inhibition, hits mostly inhibitors; AID 2708; shares compounds with RECQ1 inh-1; note: % is set by controls: 0 for no effect and ±100 for the full control effect; nearly all actives have a fitted effect of over 45% in size
ADP FP counter = ADP displacement flagged in RECQ1 inhibitor counter-screen | ADP fluorescence polarization displacement counterscreen | Potency, µM (highest dose often 228 µM), for the others: top-dose activity change, negative = inhibition, hits mostly inhibitors | 530 compounds, 27% hits | shares compounds with RECQ1 inh-1; note: % is set by controls: 0 for no effect and ±100 for the full control effect; nearly all actives have a fitted effect of over 45% in size
RECQ1 inh-2 = confirmation of human RECQ1 helicase inhibitors | AID 504841 | 1,100 compounds, 15% hits | recombinant RECQ1 DNA unwinding, red fluorescence | shares compounds with RECQ1 inh-1 | Potency, µM (titrated, usually from 119 µM), without a hit: top-dose activity, negative = inhibition, actives largely listed as inhibitors; note: % is set by controls: 0 for no effect and ±100 for the full control effect; nearly all actives have a fitted effect of over 50% in size
WRN helicase inh-2 = confirmation of human WRN helicase inhibitors; shares compounds with WRN helicase inh-1; WRN helicase DNA unwinding, fluorescence kinetic; Potency, µM (highest dose often 57.1 µM), without a hit: top-dose activity, negative = inhibition, hits mostly inhibitors; 610 compounds, 63% hits; AID 720497; note: nearly all actives have a fitted effect of over 65% in size
TO DNA binding = counter-screen for WRN helicase inhibitors: DNA binding; shares compounds with WRN helicase inh-1; thiazole orange DNA binding displacement, fluorescence; Potency, µM (doses to about 57.1 µM), for inactives: top-dose activity change, negative = inhibition, most hits filed as inhibitors; 610 compounds, 10% hits;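 note: drop in dye fluorescence marks compound binding to DNA; % is set by controls: 0 for no effect and ±100 for the full control effect; nearly all actives have a fitted effect of over 60% in size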
BLM helicase inh-2 = BLM helicase inhibition, WRN selectivity check | shares compounds with WRN helicase inh-1 | 610 compounds, 60% hits | Recombinant BLM helicase DNA unwinding, red fluorescence | Potency, µM (series often up to 57.1 µM), for inactives: at the top dose activity change, negative = inhibition, most hits filed as inhibitors; note: nearly all actives have a fitted effect of over 60% in size
Numbers without * were called inactive; [ ] = remark or other dose. Unless noted, calls come from the whole dose curve; as a rule, active = well fitted curve in the direction sought with a large enough effect; inconclusive = small, poorly fitted or top-dose-only effect, or another doubt; inactive = no such curve, though single readings can be large; an effect the other way counts as inactive or inconclusive. Potency is the fitted concentration of half-maximal effect.

C=CCNC(=S)Nc1ccc2nsnc2c1 was read as RECQ1 inh-1 3%, WRN helicase inh-1 -6%, APE1 inh -3%, BLM helicase inh-1 -6%, TRb-SRC2 inh -1% and TexasRed fluor 0%.
Cc1ccc(C2=NC(=O)/C(=C/c3cc(O)c(O)c(Br)c3)S2)cc1 was read as RECQ1 inh-1 3.5µM*, WRN helicase inh-1 7.9µM*, APE1 inh 2µM*, BLM helicase inh-1 3.5µM*, TRb-SRC2 inh 11%, TexasRed fluor 0%, RECQ1 inh conf 22µM*, RECQ1 inh-2 6.3µM*, WRN helicase inh-2 1.7µM*, TO DNA binding 6.8µM* and BLM helicase inh-2 0.76µM*.
`O=C(CSc1nnc(-c2cnccn2)n1Cc1ccco1)c1ccc(Cl)cc1` gave RECQ1 inh-1 inactive, WRN helicase inh-1 inconclusive, APE1 inh -5%, BLM helicase inh-1 -8%, TRb-SRC2 inh 3%, TexasRed fluor 1%, WRN helicase inh-2 -13%, TO DNA binding -17% and BLM helicase inh-2 -23%.
`O=C(O)Cc1cccc(OCCCN(Cc2cccc(C(F)(F)F)c2Cl)CC(c2ccccc2)c2ccccc2)c1` gave RECQ1 inh-1 inconclusive, APE1 inh -16%, BLM helicase inh-1 inconclusive, TRb-SRC2 inh 7%, TexasRed fluor -15% and RECQ1 inh-2 25µM*.
COc1ccc(-c2coc3cc(O)ccc3c2=O)c(OC)c1O was read as RECQ1 inh-1 2%, APE1 inh 3%, BLM helicase inh-1 -1%, TRb-SRC2 inh 2% and TexasRed fluor -4%.
For COc1cc(/C=N/NC(=O)CSc2cc(C)c(Br)cc2C)ccc1O the results were RECQ1 inh-1 -1%, WRN helicase inh-1 -9%, APE1 inh 4%, BLM helicase inh-1 -3%, TRb-SRC2 inh 0% and TexasRed fluor -3%.
Screening COc1cccc(C(=O)Nc2cccc(C(=O)NC3=NN(c4c(Cl)cc(Cl)cc4Cl)C(=O)C3)c2)c1 returned RECQ1 inh-1 32µM*, WRN helicase inh-1 inconclusive, APE1 inh 6%, BLM helicase inh-1 -26%, TRb-SRC2 inh inconclusive, TexasRed fluor inconclusive, RECQ1 inh-2 inconclusive, WRN helicase inh-2 inconclusive, TO DNA binding inconclusive and BLM helicase inh-2 inconclusive.
`Cc1ccc(N2C(=O)CS(=O)C(c3ccccc3)C2=O)cc1C` (stereo unspecified) gave RECQ1 inh-1 24%, WRN helicase inh-1 35µM*, APE1 inh -1%, BLM helicase inh-1 2%, TRb-SRC2 inh 0%, TexasRed fluor -2%, WRN helicase inh-2 inconclusive, TO DNA binding -11% and BLM helicase inh-2 inconclusive.
`CNC(=O)CSc1nnc(-c2ccc(S(=O)(=O)N3CCCC3)cc2)n1-c1cccc(C)c1C` gave RECQ1 inh-1 -17%, WRN helicase inh-1 -6%, APE1 inh 0%, BLM helicase inh-1 1%, TRb-SRC2 inh 5% and TexasRed fluor 2%.
Screening COC(=O)c1ccccc1NC(=O)CCS(=O)(=O)c1ccc(Br)cc1 returned RECQ1 inh-1 32µM*, WRN helicase inh-1 25µM*, APE1 inh inconclusive, BLM helicase inh-1 2%, TRb-SRC2 inh -3%, TexasRed fluor 3%, RECQ1 inh-2 inconclusive, WRN helicase inh-2 9.6µM*, TO DNA binding -8% and BLM helicase inh-2 2.4µM*.
`O=C1/C(=C/c2ccco2)SC(=S)N1c1cccnc1` gave RECQ1 inh-1 8.9µM*, WRN helicase inh-1 13µM*, APE1 inh 4µM*, BLM helicase inh-1 32µM*, TRb-SRC2 inh -4%, TexasRed fluor -13%, RECQ1 inh conf 50µM*, ADP FP counter 50µM*, WRN helicase inh-2 22µM*, TO DNA binding -22% and BLM helicase inh-2 8.6µM*.
`O=C(CSc1nc2ccsc2c(=O)n1CC1CCC(C(=O)O)CC1)c1ccc(Cl)cc1` (stereo unspecified) gave RECQ1 inh-1 inconclusive, WRN helicase inh-1 inconclusive, APE1 inh inconclusive, BLM helicase inh-1 -16%, TRb-SRC2 inh 13%, TexasRed fluor -1%, RECQ1 inh-2 20µM*, WRN helicase inh-2 24µM*, TO DNA binding 10% and BLM helicase inh-2 15µM*.
For COc1ccc(NC(=S)Nc2ccc3nc(C)c(C)nc3c2)cc1 the results were RECQ1 inh-1 inactive, WRN helicase inh-1 2%, APE1 inh -8%, BLM helicase inh-1 -7%, TRb-SRC2 inh 7% and TexasRed fluor 1%.
For COc1cc(/C=C2/SC(=S)N(CC(=O)O)C2=O)ccc1OC(=O)c1cccs1 the results were RECQ1 inh-1 inactive, WRN helicase inh-1 inconclusive, APE1 inh 2%, BLM helicase inh-1 0%, TRb-SRC2 inh 3%, TexasRed fluor -2%, WRN helicase inh-2 inconclusive, TO DNA binding -13% and BLM helicase inh-2 -17%.
For CS(=O)(=O)c1ccc2c(c1)sc1nc(=O)c(/C=C3/C=CC(=O)C(O)=C3)c(N)n12 the results were RECQ1 inh-1 16µM*, WRN helicase inh-1 28µM*, APE1 inh 25µM*, BLM helicase inh-1 25µM*, TRb-SRC2 inh 0%, TexasRed fluor -22%, RECQ1 inh-2 7.9µM*, WRN helicase inh-2 1.9µM*, TO DNA binding 31% and BLM helicase inh-2 3µM*.
CC1=NN(c2ccccc2)C(=O)/C1=C/C=C/c1ccccc1 was read as RECQ1 inh-1 -7%, WRN helicase inh-1 -16%[11.6 µM], APE1 inh -1%, BLM helicase inh-1 -11%, TRb-SRC2 inh -8% and TexasRed fluor -1%.

Screening data deposited in PubChem by National Center for Advancing Translational Sciences (NCATS).
